Results taken from PubChem BioAssay AID2685 (National Center for Advancing Translational Sciences (NCATS), 2010).
Screen size: about 320,000 compounds; about 2,100 (0.66%) were called active. Another 53% or so got no clear call; they are omitted. Calls follow the shape of the dose curve; as a rule, active = well fitted inhibition curve with a large enough effect in the signal ratio, with a control signal flat (not every such curve was filed as active); inconclusive = small, poorly fitted or top-dose-only effect, or effect the other way, or a change in a side signal; inactive = flat fitted curve, though single readings scatter; the % refers to the signal ratio. For the sample, actives were picked, then their nearest neighbours and some compounds at random.

assay: qHTS Assay for Lipid Storage Modulators in Drosophila S3 Cells; conditions: BODIPY lipid droplet fluorescence, 18-24 h, cells fed with added oleic acid; cell number change: measured here: cell count max response; series mostly up to 46.1 µM; lipid storage change, negative = inhibition: at the top concentration;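 as to cell number change: cells counted by Cell Tracker Red CMTPX staining in the red channel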; as to lipid storage change, negative = inhibition: % is scaled to controls: 0 for no effect and ±100 for the full control effect
Summary of the method: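 Drosophila S3 cells got compounds at several concentrations plus oleic acid (400 uM solution). Laser-scanning cytometry with 488 nm excitation read lipid droplets at 500-530 nm and cells at 575-640 nm. Percent activity was relative to 20 uM Triacsin C.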
Potency is read from the fitted curve at half-maximal effect.

| Structure (SMILES) | lipid storage change, negative = inhibition | cell number change [%] | outcome | Potency |
| --- | --- | --- | --- | --- |
| CCCCC(C(=O)N/N=C/c1ccccn1)C(=O)N/N=C/c1ccccn1 | 15.9% (inactive) | 2.01 | – | – |
| Cc1ccc(Cl)cc1N(CC(=O)Nc1cccc(N(C)S(C)(=O)=O)c1)S(C)(=O)=O | – | -15.4 | – | 14.6 µM (active) |
| Cc1ccc(Nc2nc(-c3ccncc3)nc3ccccc23)cc1 | 6.48% (inactive) | -7.93 | – | – |
| O=C(Nc1ccccn1)c1ccc([N+](=O)[O-])o1 | – | -6.3 | – | 20.6 µM (active) |
| CCC(C)(C)NC(=O)C(c1ccccc1Cl)N(C(=O)CCC(=O)Nc1cc(C)on1)C1CC1 (configuration not stated) | – | 10.4 | inactive | – |
| CCCNC(=O)Cn1c(=O)n(CC(=O)N2CCCCC2)c(=O)c2sccc21 | – | -0.943 | inactive | – |
| Nc1ncc(Br)cc1S(=O)(=O)Nc1cc(C(F)(F)F)cc(C(F)(F)F)c1 | – | -15.9 | – | 0.58 µM (active) |
| CN(CCOc1ccc(F)cc1)Cc1ccccc1 | 11.2% (inactive) | 11.7 | – | – |
| Cc1ccc(-c2ccc3nnc(SCC(=O)NCC4CCCO4)n3n2)cc1 (configuration not stated) | -0.391% (inactive) | 7.62 | – | – |
| CC(C)(C)N(Cc1ccccc1)C(=O)COC(=O)CNS(=O)(=O)c1ccc2ccccc2c1 | 4.49% (inactive) | -5.96 | – | – |
| CCC(C)(CC(=O)Nc1nccs1)c1ccccc1 (configuration not stated) | 9.71% (inactive) | 7.48 | – | – |
| O=C(CN1C(=O)/C(=C/c2ccco2)SC1=S)Nc1ccc(C(=O)O)c(O)c1 | – | 25.4 | – | 20.6 µM (active) |
| COc1ccc(C2CC(c3ccc(OC)cc3OC(C)=O)=NN2C(=O)c2ccccc2)cc1 (configuration not stated) | -12.8% (inactive) | -16.6 | – | – |
| Cc1cc(C(=O)COC(=O)/C=C/c2cccc(Br)c2)c(C)n1C | -6.39% (inactive) | – | – | – |
| Cc1[nH]n(C)c(=O)c1[N+](=O)[O-] | 17.8% (inactive) | 4.99 | – | – |
| COc1cccc(-c2nc(-c3ccccn3)no2)c1 | 4.98% (inactive) | -6.27 | – | – |
| Cc1ccc(S(=O)(=O)NCC(=O)OCc2cc(=O)oc3c(C)c(C)ccc23)cc1C | 13.6% (inactive) | 11.5 | – | – |
| COc1ccc(C(=O)NNC(=O)CCCCC(=O)NNC(=O)c2ccc(OC)cc2)cc1 | -11.8% (inactive) | -8.93 | – | – |
| COc1ccc(OC)c(NC(=O)CCCNC(=O)Cn2cnc3sc(C)c(C)c3c2=O)c1 | – | 10.8 | – | 3.66 µM (active) |
| CCCc1c(C(=O)N/N=C(/C)c2ccncc2)nnn1-c1nonc1N | 3.04% (inactive) | 8.62 | – | – |
| O=C(CCCCC(=O)NCCc1ccccc1)NCCc1ccccc1 | -26.6% (inactive) | -15.5 | – | – |
| COC(=O)c1ccc(NC(=O)CSc2nc3[nH]ncc3c(=O)[nH]2)cc1 | -11.4% [at 0.0737 µM] (inactive) | – | – | – |
| O=C(CSc1nnnn1C1CCCCC1)Nc1ccc(F)cc1 | – | -9.49 | inactive | – |

| Structure (SMILES) | lipid storage change, negative = inhibition | cell number change [%] | outcome | Potency |
| --- | --- | --- | --- | --- |
| COc1ccc2c(c1)c(CC(=O)OCC(N)=O)c(C)n2C(=O)c1ccc(Cl)cc1 | 20.6% (inactive) | -0.195 | – | – |
| CCOc1ccc(S(=O)(=O)Nc2cccc(C(=O)N3CCN(c4ccc(OC)cc4)CC3)c2)cc1 | 6.02% (inactive) | -10.3 | – | – |
| O=C(COC(=O)c1cccc(S(=O)(=O)N2CCCC2)c1)Nc1ccccc1 | – | – | inactive | – |
| CCOc1cc(C(=S)N2CCN(C)CC2)ccc1OCC(=O)N1CCOCC1 | 12.5% (inactive) | -0.877 | – | – |
| CCCCCCn1c(=O)c(C(=O)N/N=C/c2cccc(F)c2)c(O)c2ccccc21 | -4% (inactive) | 5.21 | – | – |
| CCn1c(CNC(=O)COc2c(C)cccc2C)nnc1SCC(=O)Nc1nccs1 | 11.3% (inactive) | -11 | – | – |
| Fc1ccc(-c2csc(-c3cccnc3)n2)cc1F | 14.8% (inactive) | – | – | – |
| CCOC(=O)CNC(=O)N1CCCC(CNS(=O)(=O)c2cccs2)C1 (configuration not stated) | 6.02% (inactive) | 11.3 | – | – |
| COc1ccc(C(CCN2CCCC(C)C2)c2c(OC)cc(OC)c3c(C)cc(=O)oc23)cc1 (configuration not stated) | 0.351% (inactive) | 7.77 | – | – |
| COC(=O)CNC(=O)C(NC(=O)c1ccc(Cl)cc1)C(C)C (configuration not stated) | – | 12.5 | – | 25.9 µM (active) |
| Cc1csc(NC(=O)CSc2nc3ccccc3c3c2CCCC3)n1 | -3.82% (inactive) | 1.26 | – | – |
| CCN(CC)CCNc1nc2c(c(=O)n(C)c(=O)n2C)n1C/C=C(/C)Cl | -2.52% (inactive) | -1.05 | – | – |
| CN(C)S(=O)(=O)c1ccc(C(=O)/C=C/c2cccnc2)cc1 | – | 10.3 | – | 0.326 µM (active) |
| COc1ccc(/C=C2/SC(=O)N(CCNC(=O)C3COc4ccccc4O3)C2=O)cc1 (configuration not stated) | 7.79% (inactive) | -11.7 | – | – |
| OCC1(CCc2ccccc2)CCN(Cc2ccccc2Cl)CC1 | – | 4.39 | inactive | – |
| Cc1ccccc1C(=O)NC1CCN(C(=O)Nc2ccc(F)cc2)CC1 | – | 8.56 | inactive | – |
| Cc1c(NC(=O)CSCc2c(F)cccc2Cl)c(=O)n(-c2ccccc2)n1C | 5.12% (inactive) | 19 | – | – |
| CCc1nnc(NC(=O)CCC(=O)NCc2ccc(C)cc2)s1 | – | – | inactive | – |
| Cc1cc(C)nc(OC(C(=O)O)C(OCC(C)C)(c2ccccc2)c2ccccc2)n1 (configuration not stated) | – | -23.5 | – | 29.1 µM (active) |
| Oc1ccc(/C=N/NC2=NCCCCC2)cc1 | – | 1.27 | – | 9.2 µM (active) |
| COC(=O)Cn1nc(-c2ccc(C)cc2)c2ccccc2c1=O | – | 9.56 | inactive | – |
| O=C(OCCCc1cc2ccccc2c(=O)o1)c1ccc2c(c1)OCO2 | 0.96% (inactive) | -12 | – | – |
| COc1cc(/C=C/C(=O)NC(C)C2CC3CCC2C3)cc(OC)c1OC (configuration not stated) | – | 13.5 | – | 2.91 µM (active) |
